Measured values taken from paper PMC3737563, “Investigation of DNA sequence recognition by a streptomycete MarR family transcriptional regulator through surface plasmon resonance and X-ray crystallography”.

What follows are sequences tested against T1, SCO3205 (MarR family regulator) (Streptomyces coelicolor, UniProt Q9KYU1 1-163) (assay: SPR (ReDCaT); 100 nM SCO3205 dimer; HBS-EP+ buffer: 10 mM HEPES pH 7.4, 150 mM NaCl, 3 mM EDTA, 0.05% (v/v) surfactant P20; 20 C; Biacore T200, ReDCaT SA chip; high values mean tight binding). Conditions: protein: recombinant; tags: N-terminal His tag plus TEV site, not removed; chain copies: 2; label: biotin linker S6 hybridised to overhang; dsDNA, one strand shown.
T1 sequence: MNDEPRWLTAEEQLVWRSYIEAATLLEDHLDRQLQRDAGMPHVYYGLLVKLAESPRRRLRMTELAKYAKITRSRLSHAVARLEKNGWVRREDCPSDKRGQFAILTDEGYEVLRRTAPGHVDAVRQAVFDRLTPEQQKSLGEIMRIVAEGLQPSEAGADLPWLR

Sequence	binding signal [%Rmax]
TCAATCTACGCCGATTTTGTTTAATGTTC	5
CAATACTTGAACTCTCAATCTTTA	101
GACCTGTTCAAAGCTCAAGCAGAA	48.5
CGAGACGGTTCCTTGAACATTAAACAAAATCGGCGT	108
TTGATGTTGAATGTTCAACCAGTC	118
ACTCCAATACTTGAACTCTCAATC	92.7
ACTCCAATACTTGAACTCTCAA	41.3
CGAGACGGTTCCTTGAACATTAAA	22
ACTCCAATACTTGAACTCTCAATCTTTACGTGCC	110
TACTTGAACTCTCAATCTTTACGTGCCGT	113.9 ± 0.424
ACGGCACGTAAAGATTGAGAGTTCAAGTAT	87.9
ACGCCGATTTTGTTTAATGTTCAAGGAACCGT	110
ACTCCAATACTTGAACTCTCAATCTTTAC	115.8 ± 0.283
CGAGACGGTTCCTTGAACATTAAACAAAATCGGC	112
ACGCCGATTTTGTTTAATGTTCAAGGAA	94
